# From the supplement of paper PMC8728848
# This is one part of a sample in which the strongest signals are shown more often than they occur.
# Key:
# Assay in all cases: glycan array binding signal (z-score within array); higher = stronger binding
# Settings in all cases: glycan notation: IUPAC condensed, linker removed
# [1] = molecular target: Fuc(a1-2)Gal(b1-3)GalNAc(a1-3)[Fuc(a1-2)]Gal(b1-4)GlcNAc
# Method in brief: (§1)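 From the Consortium for Functional Glycomics database, 3228 arrays were curated, keeping only those whose protein sequence was available. Binding is given as a within-array Z-score averaged across arrays sharing a protein sequence and across linkers. Negative Z-scores can be read as non-binding.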
# [2] = molecular target: Fuc(a1-2)Gal(b1-3)GlcNAc(b1-2)Man(a1-3)[Fuc(a1-2)Gal(b1-3)GlcNAc(b1-2)Man(a1-6)]Man(b1-4)GlcNAc(b1-4)[Fuc(a1-6)]GlcNAc
# Method in brief: as §1
# [3] = molecular target: Fuc(a1-2)Gal(b1-3)GlcNAc(b1-3)Gal(b1-4)Glc
# Method in brief: as §1
# [4] = molecular target: Fuc(a1-2)Gal(b1-3)GlcNAc(b1-3)[Gal(b1-4)GlcNAc(b1-6)]Gal(b1-4)Glc
# Method in brief: as §1
# [5] = molecular target: Fuc(a1-2)Gal3S(b1-4)GlcNAc
# Method in brief: as §1
# [6] = molecular target: Fuc(a1-2)[Gal(a1-3)]Gal(b1-3)GlcNAc(b1-2)Man(a1-3)[Fuc(a1-2)[Gal(a1-3)]Gal(b1-3)GlcNAc(b1-2)Man(a1-6)]Man(b1-4)GlcNAc(b1-4)[Fuc(a1-6)]GlcNAc
# Method in brief: as §1
# [7] = molecular target: Fuc(a1-2)[Gal(a1-3)]Gal(b1-4)GlcNAc(b1-3)[Fuc(a1-2)[Gal(a1-3)]Gal(b1-4)GlcNAc(b1-6)]GalNAc
# Method in brief: as §1
# [8] = molecular target: Fuc(a1-2)[Gal(a1-3)]Gal(b1-4)[Fuc(a1-3)]GlcNAc(b1-3)GalNAc
# Method in brief: as §1
# [9] = molecular target: Fuc(a1-2)[GalNAc(a1-3)]Gal
# Method in brief: as §1
# [10] = molecular target: Fuc(a1-2)[GalNAc(b1-3)]Gal
# Method in brief: as §1
# [11] = molecular target: Fuc(a1-3)[Gal(b1-4)]GlcNAc(b1-2)Man
# Method in brief: as §1
# [12] = molecular target: Fuc(a1-3)[Gal(b1-4)]GlcNAc(b1-3)Gal(b1-4)[Fuc(a1-3)]GlcNAc
# Method in brief: as §1
# [13] = molecular target: Fuc(a1-3)[Gal(b1-4)]GlcNAc(b1-3)Gal(b1-4)[Fuc(a1-3)]GlcNAc(b1-3)Gal(b1-4)[Fuc(a1-3)]GlcNAc
# Method in brief: as §1
# [14] = molecular target: Fuc(a1-3)[Gal(b1-4)]GlcNAc(b1-3)GalNAc
# Method in brief: as §1
# [15] = molecular target: Fuc(a1-4)GlcNAc
# Method in brief: as §1
# [16] = molecular target: Gal(a1-3)Gal(b1-3)GlcNAc
# Method in brief: as §1
# [17] = molecular target: Gal(a1-3)Gal(b1-4)GlcNAc(b1-2)Man(a1-3)[Gal(a1-3)Gal(b1-4)GlcNAc(b1-2)Man(a1-6)]Man(b1-4)GlcNAc(b1-4)GlcNAc
# Method in brief: as §1
# [18] = molecular target: Gal(a1-3)[Gal(a1-4)]Gal(b1-4)GlcNAc
# Method in brief: as §1
# [19] = molecular target: Gal(b1-3)GalNAc(b1-4)[Neu5Ac(a2-3)]Gal(b1-4)Glc
# Method in brief: as §1
# [20] = molecular target: Gal(b1-3)GlcNAc(b1-2)Man
# Method in brief: as §1
# [21] = molecular target: Gal(b1-3)GlcNAc(b1-2)Man(a1-3)[GlcNAc(b1-4)][Gal(b1-3)GlcNAc(b1-2)Man(a1-6)]Man(b1-4)GlcNAc(b1-4)GlcNAc
# Method in brief: as §1
# [22] = molecular target: Gal(b1-3)GlcNAc(b1-3)Gal(b1-3)GlcNAc
# Method in brief: as §1
# [23] = molecular target: Gal(b1-4)Glc
# Method in brief: as §1
# [24] = molecular target: Gal(b1-4)GlcNAc(b1-2)Man
# Method in brief: as §1
# [25] = molecular target: Gal(b1-4)GlcNAc(b1-2)[Gal(b1-4)GlcNAc(b1-4)]Man(a1-3)[Gal(b1-4)GlcNAc(b1-2)Man(a1-6)]Man(b1-4)GlcNAc(b1-4)GlcNAc
# Method in brief: as §1
# [26] = molecular target: Gal(b1-4)GlcNAc(b1-3)Gal(b1-4)GlcNAc
# Method in brief: as §1
# [27] = molecular target: Gal(b1-4)GlcNAc(b1-3)Gal(b1-4)GlcNAc(b1-3)Gal(b1-4)GlcNAc(b1-2)Man(a1-3)[Gal(b1-4)GlcNAc(b1-3)Gal(b1-4)GlcNAc(b1-3)Gal(b1-4)GlcNAc(b1-2)Man(a1-6)]Man(b1-4)GlcNAc(b1-4)[Fuc(a1-6)]GlcNAc
# Method in brief: as §1
# [28] = molecular target: Gal(b1-4)GlcNAc(b1-3)Gal(b1-4)GlcNAc(b1-3)[Gal(b1-4)GlcNAc(b1-3)Gal(b1-4)GlcNAc(b1-6)]GalNAc
# Method in brief: as §1
# [29] = molecular target: Gal3S(b1-4)[Fuc(a1-3)]GlcNAc
# Method in brief: as §1
# [30] = molecular target: GalNAc(a1-3)GalNAc
# Method in brief: as §1
binder,measurement,setting,value
SP16665A-bot-344-23-344 (Bacteroides ovatus) (protein) SDNEFPDFDYQTVYFANQYGLRTIELGESEFVDNTLDNQHKMVIKAAWGGGYTNRNNVVINFKVDESLCDNLYFKDTDQPLVPMPASYYTLASDRIAIPKGQIMAGVEVQLTDDFFADEKSISENYVIPLLMTNVQGADSILQGKPVVENPVLTNAGDWSILPQNFVLYAVKYVNPWHGEYLRRGIDHATVAGTSKDIIRHEQFVENDEVVNISTKSMKDNLLTLKTKDESGKDISYTVRLSFAEDGSCTVHSGSQNVVVSGSGKFVSKGEKNSLGGKDRNAIYLDYTVNLTDNNIQLATKDTLVLRTRNVYGGKSLEVVRK,glycan array binding signal (z-score),[1],-0.235
same,glycan array binding signal (z-score),[2],0.285
same,glycan array binding signal (z-score),[3],-0.208
same,glycan array binding signal (z-score),[4],-0.461
same,glycan array binding signal (z-score),[5],0.29
same,glycan array binding signal (z-score),[6],-0.333
same,glycan array binding signal (z-score),[7],8.34
same,glycan array binding signal (z-score),[8],-0.571
same,glycan array binding signal (z-score),[9],-0.372
same,glycan array binding signal (z-score),[10],-0.266
same,glycan array binding signal (z-score),[11],0.187
same,glycan array binding signal (z-score),[12],-0.237
same,glycan array binding signal (z-score),[13],0
same,glycan array binding signal (z-score),[14],-0.329
same,glycan array binding signal (z-score),[15],19.1
same,glycan array binding signal (z-score),[16],0.959
same,glycan array binding signal (z-score),[17],0.709
same,glycan array binding signal (z-score),[18],1.28
same,glycan array binding signal (z-score),[19],-0.5
same,glycan array binding signal (z-score),[20],2.76
same,glycan array binding signal (z-score),[21],-0.153
same,glycan array binding signal (z-score),[22],0.024
same,glycan array binding signal (z-score),[23],-0.451
same,glycan array binding signal (z-score),[24],1.02
same,glycan array binding signal (z-score),[25],-0.051
same,glycan array binding signal (z-score),[26],-0.125
same,glycan array binding signal (z-score),[27],2.77
same,glycan array binding signal (z-score),[28],0.116
same,glycan array binding signal (z-score),[29],-0.285
same,glycan array binding signal (z-score),[30],1.35
